# Many of the other results were omitted from the sample, so hits are more common in it than they were.
# DUSP3 inh = VHR1 (DUSP3) phosphatase inhibition. P51452. recombinant VHR phosphatase, colorimetric substrate read-out. inhibition, % at 20 µM. 50,000 tested, 0.7% active. AID 1992; in the data active means inhibition above about 60%
# Target sequence (P51452 whole entry, looked up): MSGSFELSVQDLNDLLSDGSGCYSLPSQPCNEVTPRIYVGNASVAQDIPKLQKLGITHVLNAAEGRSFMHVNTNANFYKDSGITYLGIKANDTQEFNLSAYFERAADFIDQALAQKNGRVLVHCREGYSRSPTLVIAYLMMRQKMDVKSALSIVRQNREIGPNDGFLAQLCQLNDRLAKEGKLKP
# * marks the source's active call; other numbers are inactive results.
SMILES,DUSP3 inh
CCOc1ccc(Nc2nc(-c3ccccn3)cs2)cc1,-11
Nc1cc(S(=O)(=O)Nc2ccccc2)ccc1Cl,2
O=C1C(Cl)=C/C(=N\S(=O)(=O)c2ccc(Cl)cc2)C(Cl)=C1Cl,96*
CCOC(=O)c1[nH]nc2c1C(=O)N(c1ccc(Br)cc1)C2=O,98*
CCOc1cc(/C=N/n2cnnc2)ccc1OS(=O)(=O)c1ccccc1,10
COc1ccc(-c2nn(-c3ccccc3)cc2/C=C/C(=O)c2ccccc2)cc1,0
O=[N+]([O-])c1ccc(F)c(NS(=O)(=O)c2ccccc2)c1,7
O=C(O)C12c3ccccc3C(C(=O)O)(c3ccccc31)c1ccccc12,5
COc1ccc(/C=C2\SC(N3CCCCCC3)=NC2=O)cc1OC,9
O=C(Nc1cccc2ccccc12)C1CC2CCC1C2 (stereo unspecified),0
CC(=O)Nc1ccc(-c2nc3ccc(-c4ccc5nc(-c6ccc(NC(C)=O)cc6)oc(=O)c5c4)cc3c(=O)o2)cc1,-15
CCOC(=O)c1c(-c2ccc(C(C)C)cc2)csc1N,15
Clc1ccccc1COc1ccccc1/C=N/Nc1nc(N2CCOCC2)nc(N2CCOCC2)n1,-20
CCOC(=O)c1ccccc1NC(=O)CN(c1cccc([N+](=O)[O-])c1)S(=O)(=O)c1ccccc1,5
CN1C(=O)/C(=C\c2cc(Cl)ccc2OCc2ccc(F)cc2)SC1=S,-14
CCc1ccc(-n2[nH]c(C)c(/C=C3/C=Nc4ccccc43)c2=O)cc1,-12
COc1ccc(-c2csc(Nc3ccc(N)cc3)n2)cc1OC,90*
O=C(Nc1ccccc1C(F)(F)F)c1cccc(OCc2ccccc2)c1,114*
O=C1NN(c2ccccc2)C(=O)/C1=C/c1ccc(-c2ccccc2)o1,111*
COC(=O)C1=C(C(=O)OC)SC(=C2C(=S)C(C)(C)N(C(=O)c3ccc([N+](=O)[O-])cc3)c3cc(OC)ccc32)S1,6
Cc1cc(C)nc(NS(=O)(=O)c2ccc(Nc3nc(-c4sc(N)nc4C)cs3)cc2)n1,67*
COc1ccc(-n2nc3cc(C)c(NC(=O)c4cc(Cl)ccc4OC)cc3n2)cc1,110*
C/C(CC(=O)NC12CC3CC(CC(C3)C1)C2)=N\NC(=O)c1ccccc1I,-39
COC(=O)c1ccc(COc2cc3oc(=O)cc(-c4ccccc4)c3cc2Cl)cc1,98*
Cc1cc2c(cc1C)CN(c1cccc(C(=O)NN)c1)C2,49
SMILES,DUSP3 inh
CC(/C=N/NC(=O)c1cccnc1)c1ccccc1 (stereo unspecified),-26
Cc1cc(OCC(=O)Nc2ccc(Cl)c(-c3nc4ncccc4o3)c2)cc(C)c1Cl,69
COc1ccc(C(=O)/C=C/c2ccccc2[N+](=O)[O-])cc1OC,-14
CCN(CC)c1ccc(C2NC(=O)NC(C)=C2C(=O)OCc2ccc(OC)cc2)cc1 (stereo unspecified),-18
COC(=O)c1c(-c2ccc(Cl)cc2)csc1N,81
COc1ccc(/C=C2\C(=O)NC(=S)N(c3ccc(Br)cc3C)C2=O)cc1OC,98
CC(=O)Nc1cc(-c2ccc(Cl)cc2)nn1-c1ccccc1,4
CCOc1ccc(Nc2nc(-c3c(C)nc4cc(C)ccn34)cs2)cc1,88*
CCN1C(=O)/C(=C/c2ccc(C)o2)C(=O)NC1=S,37
O=[N+]([O-])c1cccc(S(=O)(=O)Nc2ccc(OCc3ccccc3)cc2)c1,-4
CC1=C(C(=O)OCCCc2ccccc2)C(c2ccc(Cl)c(Cl)c2)CC(=O)N1 (stereo unspecified),100*
Fc1ccc(NC(=S)NCCN2CCOCC2)cc1,91
CCOc1ccc2oc(-c3ccccc3)c(C(=O)O)c2c1,-21
COc1ccc2c(c1)C1C=CCC1C(C(=O)O)N2 (stereo unspecified),23
CC(C)=C1C(=O)NN(c2ccc(C)c(Cl)c2)C1=O,0
CCOC(=O)c1c(N)sc(C)c1-c1ccc(OCC)cc1,5
CCOC(=O)C1=C(C)N=c2s/c(=C\c3ccccn3)c(=O)n2C1c1ccc(Cl)cc1 (stereo unspecified),7
O=C1C(Cl)=CC(=NS(=O)(=O)c2ccccc2)C=C1Cl,76*
COc1ccc(-n2cnc3cc(NC(C)=O)ccc32)cc1,97*
CCOc1cc(C(=O)Nc2ccc(C(=O)OC)cc2)cc(OCC)c1OCC,-21
CC1=C(C(=O)OCCOc2ccccc2)C(c2cc3c(cc2Br)OCO3)NC(=O)N1 (stereo unspecified),-6
O=[N+]([O-])c1ccccc1N[C@@H]1OC[C@@H](O)[C@H](O)[C@H]1O,2
O=C(Nc1nnc(-c2ccccc2)s1)c1cccc(Cl)c1,-23
O=C(CSc1nnnn1-c1ccccc1)c1ccc(-c2ccccc2)cc1,-2
CC(=O)OCCCn1c(=O)c2cc3c(=O)n(CCCOC(C)=O)c(=O)c3cc2c1=O,-15
SMILES,DUSP3 inh
Cc1ccc(C)n1-c1ccc(C(=O)O)c(O)c1,97*
CC1=C(C(=O)OCC(F)(F)F)C(c2cccc(Cl)c2)NC(=O)N1 (stereo unspecified),-10
Cc1ccc(S(=O)(=O)Nc2cc(Sc3ncn[nH]3)c(O)c3ccccc23)cc1,100*
Cc1cccc2c1N(C(=O)Cc1ccccc1)C(C)(C)c1ssc(=S)c1-2,-9
CCOc1cccc(N2C(=O)/C(=C/c3cc(Br)c(O)c(OCC)c3)C(=O)NC2=S)c1,87
O=C1C(Cl)=CC(=NS(=O)(=O)c2ccc(Cl)cc2)c2ccccc21,4
CCOc1cc(/C=N/n2cnnc2)ccc1OCCOc1ccc(C)cc1,-34
CC(C)CCNS(=O)(=O)c1ccc(Cl)cc1,-7
O=S(=O)(c1ccc(Br)c2ccccc12)N1CCCc2ccccc21,-3
COc1ccccc1NC(=O)c1ccc(CN(c2ccc(C)c(C)c2)S(C)(=O)=O)cc1,-16
COc1ccc(OC)c(NC(=O)CN(c2ccccc2OC)S(=O)(=O)c2ccccc2)c1,-5
O=C1NC(=O)N(c2ccccc2)C(=O)/C1=C\c1ccc(-c2cccc(C(=O)O)c2)o1,-24
COc1ccc(-c2cc(C(=O)NCCc3ccccc3)c3ccccc3n2)cc1OC,-12
O=C(Nc1ccc(Cl)c(Cl)c1)Nc1nnc(-c2ccccc2Cl)s1,-8
Cc1occc1-c1nc(Cc2ccc(Cl)cc2)no1,-3
Cc1ccc(-c2csc(Nc3ccc(O)cc3)n2)c(C)c1,56
O=C(O)c1ccc2c(c1)C(=O)N(c1ccc(-c3nnc(-c4ccccc4)o3)cc1)C2=O,-26
Clc1cc2c(cc1CSc1nnnn1-c1ccccc1)OCO2,112*
COc1ccccc1N1CCN(C(=O)c2ccc(OC)c([N+](=O)[O-])c2)CC1,10
O=C(/C=C/c1ccco1)NCCCCNC(=O)/C=C/c1ccco1,26
COC(=O)c1c(N)sc2c1CCC(c1ccccc1)C2 (stereo unspecified),12
CCCN1CCC(=NNC(=O)c2ccccc2O)CC1,-14
Cc1ccc(C)c(-c2csc(N)c2C(=O)OC(C)C)c1,8
O=C(NCCOc1ccccc1)c1sc2ccccc2c1Cl,-4
CCCCOC(=O)c1ccc(NC(C)=O)cc1,-14
COc1ccc(C2CC(=O)C3=C(C2)Nc2ccccc2NC3c2cccc(OC)c2OC)cc1OC (stereo unspecified),-1
CCOC(=O)C1=C(C)N=c2s/c(=C\c3ccc([N+](=O)[O-])o3)c(=O)n2C1c1ccccc1Cl (stereo unspecified),-20
COc1ccc(Br)cc1C(=O)Nc1cc2nn(-c3ccc(C)cc3)nc2cc1C,3

# Screening results: PubChem, Sanford-Burnham Center for Chemical Genomics
